# Results taken from PubChem BioAssay.
# Several values for one entry are separate records, joined by “and”; a condition that tells them apart may be missing. Equal values may be shown once. Inconclusive results are not listed. Where a structure was tested more than once in an assay, its records may differ in their call. Activity calls are given as the source filed them.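 The calls were made as follows, unless noted: active = normalized viability below 100% at a tested concentration; inactive = the rest.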
# How the values were obtained:
# [1] = viability loss in pontine glioma line – cell-based, SU-DIPG-XXV, MIPE5.0, CellTiter-Glo, qHTS, dose response (AID 1347065; cut-off not given, nearly all actives have AC50 up to about 26 µM;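 also: cells exposed to compound for 48 hours before ATP readout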); settings: CellTiter-Glo ATP luminescence
# [2] = SU-DIPG-VI glioma cell viability, MIPE4.0 library, CellTiter-Glo luminescence, qHTS (AID 1347066; cut-off not given, nearly all actives have AC50 up to about 30 µM;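 also: cells exposed to compound for 48 hours before readout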); settings: CellTiter-Glo ATP luminescence
# [3] = JHH-DIPG-1 glioma cell viability, MIPE5.0 library, CellTiter-Glo luminescence, qHTS (AID 1347067; cut-off not given, nearly all actives have AC50 up to about 26 µM;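 also: cells exposed to compound for 48 hours before readout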); settings: JHH-DIPG-1 glioma viability, CellTiter-Glo ATP luminescence
# [4] = SU-DIPG-XXV glioma cell viability, MIPE5.0 library, qHTS (AID 1347068; cut-off not given, nearly all actives have IC50 up to about 30 µM;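 as to IC50: cells exposed to compound for 48 hours before viability readout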)
# [5] = survival rescue of mitochondrial mutant cells in low glucose, primary screen, MELAS cybrids, Rieske KO mouse fibroblasts, CellTiter-Glo (AID 1508586;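 active = mean z-score across replicates of 1.96 or higher in either the MELAS or the Rieske mutant cell line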;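 also: z relative to plate mean and SD of compound and empty wells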)
# [6] = ovarian cancer cell viability with rucaparib, profiling panel, oncology-focused library, rucaparib conditional (AID 1508598); settings: patient-derived ovarian cancer cells, CellTiter-Glo viability, 144 h, stronger effect = lower value
# [7] = LFS_MB_P medulloblastoma growth inhibition, cell-based, chromothripsis tumors, cisplatin or BGB combos (AID 1671449; in the data active = inhibition above about 80%;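 also: cells exposed for 96 hours; 0% = vehicle DMSO and 100% = killing by high DMSO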); settings: LFS_MB_P medulloblastoma cells
# [8] = HDN33 neuroblastoma growth inhibition, cell-based, chromothripsis tumors, cisplatin or BGB combos (AID 1671450; in the data active = inhibition above about 80%;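 also: cells exposed to compound for four days; 0% = vehicle DMSO and 100% = cell killing by high DMSO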); settings: HDN33 neuroblastoma cells, stronger effect = higher value
# [9] = ICB984 medulloblastoma cell growth inhibition, synergistic combos for chromothripsis tumors, cisplatin or BGB combos (AID 1671451; call rule not given here;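 also: cells exposed for 96 hours before readout; 0% = vehicle DMSO and 100% = killing by high DMSO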); settings: ICB984 medulloblastoma cells, drug combinations, stronger effect = higher value
# [10] = LFS_MB_1R medulloblastoma cell growth inhibition, synergistic combos for chromothripsis tumors, cisplatin or BGB combos (AID 1671452; in the data active = inhibition above about 80%;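 also: cells exposed for 96 hours before readout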); settings: LFS_MB_1R medulloblastoma cells, stronger effect = higher value
# [11] = HTB85 osteosarcoma cell growth inhibition, synergistic combos for chromothripsis tumors, BGB or cisplatin IC20 combos (AID 1671453; in the data active = inhibition above about 80%;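 also: cells exposed for 96 hours before readout; 0% = vehicle DMSO and 100% = high DMSO killing control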); settings: HTB85 osteosarcoma cells, drug combinations, stronger effect = higher value
# [12] = CRL2098 osteosarcoma cell growth inhibition, synergistic combos for chromothripsis tumors, BGB or cisplatin IC20 combos (AID 1671454; in the data active = inhibition above about 80%;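 also: cells exposed for 96 h before readout; 0% = vehicle DMSO and 100% = killing by high DMSO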); settings: CRL2098 osteosarcoma cells, drug combinations, stronger effect = higher value
# [13] = HD-MB03 medulloblastoma cell growth inhibition, synergistic combos for chromothripsis tumors, BGB or cisplatin IC20 combos (AID 1671455; in the data active = inhibition above about 83%;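 also: 0% = vehicle DMSO and 100% = high DMSO as cytotoxic control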); settings: HD-MB03 medulloblastoma cells, stronger effect = higher value
# [14] = phospholipid biosynthesis inhibitors in animal cells, primary screen, cell-based, LOPAC library, screen 4 (AID 1347384; call rule not given here); settings: phospholipid biosynthesis inhibition screen, at 10 µM
# [15] = target: NAD(+) hydrolase SARM1 (Homo sapiens) (UniProt Q6SZW1); experiment: SARM1 TIR NADase inhibitors, cell lysate, NAD-Glo luminescence (AID 1508614;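 active = compound whose remaining NAD level is above about 45 nM, limit read from the data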;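 also: higher remaining NAD means stronger inhibition of SARM1 NADase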); settings: SAM-TIR HEK293T lysate NADase, at 1 µM, stronger effect = higher value
# NAD(+) hydrolase SARM1 (Homo sapiens), sequence (Q6SZW1 whole entry, looked up, the tested form may be a part): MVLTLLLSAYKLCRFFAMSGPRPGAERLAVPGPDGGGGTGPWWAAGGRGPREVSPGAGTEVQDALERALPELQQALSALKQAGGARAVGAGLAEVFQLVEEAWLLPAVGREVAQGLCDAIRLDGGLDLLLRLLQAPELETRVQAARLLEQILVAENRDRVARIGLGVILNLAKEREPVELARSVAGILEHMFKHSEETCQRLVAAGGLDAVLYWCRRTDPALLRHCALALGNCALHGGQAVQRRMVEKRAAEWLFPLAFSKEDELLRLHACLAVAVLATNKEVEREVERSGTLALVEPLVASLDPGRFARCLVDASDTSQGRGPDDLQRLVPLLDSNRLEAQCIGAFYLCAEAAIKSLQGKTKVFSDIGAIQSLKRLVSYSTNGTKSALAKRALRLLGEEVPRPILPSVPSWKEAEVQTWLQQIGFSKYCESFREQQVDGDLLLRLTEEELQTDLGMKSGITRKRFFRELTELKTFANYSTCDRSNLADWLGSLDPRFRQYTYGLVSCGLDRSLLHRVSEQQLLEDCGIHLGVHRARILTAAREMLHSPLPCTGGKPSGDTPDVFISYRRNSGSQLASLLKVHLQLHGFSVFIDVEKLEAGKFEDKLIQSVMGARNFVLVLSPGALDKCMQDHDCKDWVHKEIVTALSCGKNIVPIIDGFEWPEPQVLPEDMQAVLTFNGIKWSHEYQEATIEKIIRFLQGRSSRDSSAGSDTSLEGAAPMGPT
# [16] = target: Mitogen-activated protein kinase 7 (Homo sapiens) (UniProt Q13164); experiment: ERK5 transactivation activators in reporter cells, primary screen, cell-based, HTS (AID 1508626;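 active = luciferase signal above three times the same-plate solvent-only control wells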;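 also: luciferase driven by Gal4-ERK5 fusion binding five Gal4 sites before minimal TATA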); settings: HeLa Gal4-ERK5 transactivation, 18 h, at 5 µM, stronger effect = higher value
# Mitogen-activated protein kinase 7 (Homo sapiens), sequence (Q13164 whole entry, looked up, the tested form may be a part): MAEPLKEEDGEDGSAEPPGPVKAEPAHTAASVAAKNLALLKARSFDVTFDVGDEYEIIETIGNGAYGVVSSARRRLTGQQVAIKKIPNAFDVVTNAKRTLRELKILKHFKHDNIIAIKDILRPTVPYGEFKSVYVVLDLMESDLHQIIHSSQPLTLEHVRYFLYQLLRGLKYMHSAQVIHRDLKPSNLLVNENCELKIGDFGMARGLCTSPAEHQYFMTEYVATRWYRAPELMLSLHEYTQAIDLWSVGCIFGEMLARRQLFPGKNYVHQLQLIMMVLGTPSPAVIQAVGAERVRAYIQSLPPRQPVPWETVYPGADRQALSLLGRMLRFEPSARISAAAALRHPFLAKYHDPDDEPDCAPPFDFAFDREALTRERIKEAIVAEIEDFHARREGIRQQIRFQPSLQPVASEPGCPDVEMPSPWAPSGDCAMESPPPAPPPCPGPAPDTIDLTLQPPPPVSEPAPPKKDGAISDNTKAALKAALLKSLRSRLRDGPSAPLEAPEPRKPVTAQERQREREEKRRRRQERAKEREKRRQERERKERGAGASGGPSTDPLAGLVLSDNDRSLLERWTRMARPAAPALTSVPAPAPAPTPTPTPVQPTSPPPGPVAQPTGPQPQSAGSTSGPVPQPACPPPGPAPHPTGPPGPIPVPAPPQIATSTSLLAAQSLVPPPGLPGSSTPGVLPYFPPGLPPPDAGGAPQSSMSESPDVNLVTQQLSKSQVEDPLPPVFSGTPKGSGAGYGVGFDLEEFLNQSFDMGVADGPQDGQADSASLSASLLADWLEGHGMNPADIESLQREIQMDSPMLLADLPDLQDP
# [17] = viability rescue of complex I mutant cybrids, primary screen, cell-based, galactose medium, ATP luminescence (AID 1645843;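 active = z-score of at least 1.8 in each of two replicates, scored against plate mean and spread of sample wells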;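 also: positive z means more ATP and so rescue of galactose-driven cybrid death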); settings: complex I mutant cybrid cells, 72 h, stronger effect = higher value
# [18] = modifiers of HSF1 nuclear foci, imaging, Selleck Cancer Library (AID 1347162; in the data active = plate-normalised HSF1 focus index below about 0.46); settings: human cells, at 10 µM; SSMD: measured here: HSF1 foci SSMD mean; cell count: measured here: cell number; plate-normalised HSF1 focus index: stronger effect = lower value
# [19] = MELAS cybrid survival, CellTiter-Glo 48 h, stronger effect = higher value
# [20] = Rieske KO mouse fibroblast survival, CellTiter-Glo 72 h
# [21] = measured here: combination with BGB IC40, at 0.05 µM
compound,measurement,setting,value
Cc1nc2ccc(CN(C)c3ccc(C(=O)N[C@@H](CCC(=O)O)C(=O)O)s3)cc2c(=O)[nH]1,outcome,[1],inactive
same,outcome,[2],inactive
same,outcome,[3],inactive
same,outcome,[4],inactive
same,z-score,[5]; [19],-0.789 (inactive)
same,z-score,[5]; [20],-1.02
same,viability,"[6]; at 0.000305 µM, OCI-C5x cells, with rucaparib 10 µM, 100% = cells with rucaparib alone",114% (inactive)
same,viability,"[6]; at 0.000305 µM, OCI-C5x cells, without rucaparib",92.6% (active)
same,viability,"[6]; at 0.000305 µM, OCI-P5x cells, with rucaparib 20 µM, 100% = cells with rucaparib alone",107% (inactive)
same,viability,"[6]; at 0.000305 µM, OCI-P5x cells, without rucaparib",104% (inactive)
same,viability,"[6]; at 0.00122 µM, OCI-C5x cells, with rucaparib 10 µM, 100% = cells with rucaparib alone",115% (inactive)
same,viability,"[6]; at 0.00122 µM, OCI-C5x cells, without rucaparib",84.6% (active)
same,viability,"[6]; at 0.00122 µM, OCI-P5x cells, with rucaparib 20 µM, 100% = cells with rucaparib alone",108% (inactive)
same,viability,"[6]; at 0.00122 µM, OCI-P5x cells, without rucaparib",106% (inactive)
same,viability,"[6]; at 0.00488 µM, OCI-C5x cells, with rucaparib 10 µM, 100% = cells with rucaparib alone",72.8% (active)
same,viability,"[6]; at 0.00488 µM, OCI-C5x cells, without rucaparib",55.7% (active)
same,viability,"[6]; at 0.00488 µM, OCI-P5x cells, with rucaparib 20 µM, 100% = cells with rucaparib alone",114% (inactive)
same,viability,"[6]; at 0.00488 µM, OCI-P5x cells, without rucaparib",109% (inactive)
same,viability,"[6]; at 0.0195 µM, OCI-C5x cells, with rucaparib 10 µM, 100% = cells with rucaparib alone",19.2% (active)
same,viability,"[6]; at 0.0195 µM, OCI-C5x cells, without rucaparib",17.1% (active)
same,viability,"[6]; at 0.0195 µM, OCI-P5x cells, with rucaparib 20 µM, 100% = cells with rucaparib alone",116% (inactive)
same,viability,"[6]; at 0.0195 µM, OCI-P5x cells, without rucaparib",110% (inactive)
same,viability,"[6]; at 0.0781 µM, OCI-C5x cells, with rucaparib 10 µM, 100% = cells with rucaparib alone",16.3% (active)
same,viability,"[6]; at 0.0781 µM, OCI-C5x cells, without rucaparib",17.6% (active)
same,viability,"[6]; at 0.0781 µM, OCI-P5x cells, with rucaparib 20 µM, 100% = cells with rucaparib alone",118% (inactive)
same,viability,"[6]; at 0.0781 µM, OCI-P5x cells, without rucaparib",111% (inactive)
same,viability,"[6]; at 0.313 µM, OCI-C5x cells, with rucaparib 10 µM, 100% = cells with rucaparib alone",15.6% (active)
same,viability,"[6]; at 0.313 µM, OCI-C5x cells, without rucaparib",19.3% (active)
same,viability,"[6]; at 0.313 µM, OCI-P5x cells, with rucaparib 20 µM, 100% = cells with rucaparib alone",119% (inactive)
same,viability,"[6]; at 0.313 µM, OCI-P5x cells, without rucaparib",111% (inactive)
same,viability,"[6]; at 1.25 µM, OCI-C5x cells, with rucaparib 10 µM, 100% = cells with rucaparib alone",14.5% (active)
same,viability,"[6]; at 1.25 µM, OCI-C5x cells, without rucaparib",17.5% (active)
same,viability,"[6]; at 1.25 µM, OCI-P5x cells, with rucaparib 20 µM, 100% = cells with rucaparib alone",111% (inactive)
same,viability,"[6]; at 1.25 µM, OCI-P5x cells, without rucaparib",116% (inactive)
same,viability,"[6]; at 5 µM, OCI-C5x cells, with rucaparib 10 µM, 100% = cells with rucaparib alone",16.1% (active)
same,viability,"[6]; at 5 µM, OCI-C5x cells, without rucaparib",19.3% (active)
same,viability,"[6]; at 5 µM, OCI-P5x cells, with rucaparib 20 µM, 100% = cells with rucaparib alone",124% (inactive)
same,viability,"[6]; at 5 µM, OCI-P5x cells, without rucaparib",113% (inactive)
same,inhibition,"[7]; at 0.5 µM, stronger effect = higher value",-8.68% (inactive)
same,inhibition,"[7]; measured here: combination with BGB IC20, at 0.005 µM",-6.5%
same,inhibition,"[7]; measured here: combination with BGB IC40, at 0.005 µM",-33.6%
same,inhibition,[7]; [21],2.07%
same,inhibition,"[7]; measured here: combination with cisplatin, at 0.5 µM, stronger effect = higher value",-25.4%
same,inhibition,"[7]; measured here: combination with cisplatin, at 5 µM, stronger effect = higher value",-36.4%
same,inhibition,"[8]; BGB combo, at 5 µM",77.1%
same,inhibition,[8]; at 0.5 µM,77.4% (inactive)
same,inhibition,"[8]; cisplatin combo, at 5 µM",75.6%
same,inhibition,"[8]; measured here: with BGB IC20 combination, at 0.5 µM",75.7%
same,inhibition,"[8]; measured here: with cisplatin IC20 combination, at 0.5 µM",73.8%
same,inhibition,"[8]; single agent, at 5 µM",82.5%
same,inhibition,"[9]; BGB IC20 combo, at 0.005 µM",-19.7%
same,inhibition,"[9]; BGB IC40 combo, at 0.005 µM",-58.4%
same,inhibition,"[9]; BGB IC40 combo, at 0.05 µM",-47.3%
same,inhibition,[9]; at 0.5 µM,-21.4% (inactive)
same,inhibition,"[9]; cisplatin combo, at 0.05 µM",-53.1%
same,inhibition,"[9]; cisplatin combo, at 0.5 µM",-23.4%
same,inhibition,"[9]; cisplatin combo, at 5 µM",-41.1%
same,inhibition,"[9]; measured here: 5 uM single agent, at 5 µM",-8.4%
same,inhibition,[10]; at 0.5 µM,-22.3% (inactive)
same,inhibition,[10]; [21],-24.2%
same,inhibition,"[10]; measured here: combination with cisplatin, at 0.5 µM",-26.4%
same,inhibition,"[10]; measured here: combination with cisplatin, at 5 µM",-6.83%
same,inhibition,[11]; at 0.5 µM,-11% (inactive)
same,inhibition,"[11]; measured here: with BGB IC20, at 0.5 µM",-19.6%
same,inhibition,"[11]; measured here: with BGB IC20, at 5 µM",-9.72%
same,inhibition,"[11]; measured here: with cisplatin IC20, at 0.5 µM",-17.6%
same,inhibition,"[11]; measured here: with cisplatin IC20, at 5 µM",2.95%
same,inhibition,"[11]; single agent, at 5 µM",10.6%
same,inhibition,[12]; at 0.5 µM,54.5% (inactive)
same,inhibition,"[12]; measured here: combination with BGB at IC20, at 0.5 µM",35.1%
same,inhibition,"[12]; measured here: combination with cisplatin at IC20, at 0.5 µM",62.3%
same,inhibition,[13]; at 0.5 µM,78.5% (inactive)
same,inhibition,"[13]; measured here: combo with BGB at IC20, at 0.5 µM",71.9%
same,inhibition,"[13]; measured here: combo with cisplatin at IC20, at 0.5 µM",79.7%
Cc1cc(C(C)(C)C)cc(C)c1CC1=NCCN1,outcome,[1],inactive
same,outcome,[2],inactive
same,outcome,[3],inactive
same,outcome,[4],inactive
same,outcome,[14],inactive
same,z-score,[5]; [19],0.304 (inactive) and -0.439 (inactive) and 0.446 (inactive)
same,z-score,[5]; [20],0.616 and -0.336 and 0.511
same,remaining NAD,[15],10 nM (inactive)
same,luciferase signal,[16],44 AU (inactive)
same,z-score,[17],-0.37 (inactive) and 0.085 (inactive)
COc1cccc2c1C(=O)c1c(O)c3c(c(O)c1C2=O)C[C@@](O)(C(=O)CO)C[C@@H]3O[C@H]1C[C@H](N)[C@H](O)[C@H](C)O1,AC50,[1],1.18 µM (active)
same,AC50,[2],2.35 µM (active)
same,AC50,[3],1.05 µM (active)
same,IC50,[4],7.42 µM (active)
same,SSMD,[18],-18.3
same,cell count,[18],7010
same,plate-normalised HSF1 focus index,[18],0.0593 (active)
same,z-score,[5]; [19],0.616 (inactive) and 7.1 (active)
same,z-score,[5]; [20],-1.64 and -0.526
same,remaining NAD,[15],10 nM (inactive)
same,luciferase signal,[16],32 AU (inactive)
same,z-score,[17],-0.63 (inactive) and -2.04 (inactive)
